# Laboratory results taken from PubChem BioAssay (EPA / NIEHS).
# Where “and” joins values, the source holds several entries; their conditions need not be identical. Equal entries are not always repeated. Inconclusive results are not listed. Calls of active or inactive are those of the source. How the source made its calls, unless noted: active means hit-call score of the fitted dose curve at least 0.9, where 1 is the maximum; inactive means score below 0.9.
# Legend:
# [1] = tested on: SRY-box transcription factor 2 (SOX2) Protein Expression, Deisenroth Lab, SOX2 (gene 6657); experiment: CCTE_Deisenroth_DEVTOX-GLR_legacy_Sox2: (Legacy) CCTE's DevTox GLR-Endo Assay Evaluation of SRY-box transcription factor 2 (SOX2) Protein Expression, Deisenroth Lab (AID 2284346)
# Summary of the method: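 hPSC RUES2-GLR, 384-well; 24 h seed → 48 h endoderm differentiation, 2 doses q24h, 1 nM–200 uM. Fix, nuclear dye, 5 fields/well. Sox2+ cells/cell count; cell positive if >5x BMAD over endoderm ctrl; gain direction vs DMSO.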
# [2] = Tanguay_ZF_120hpf_MO24: Oregon State University Tanguay Lab 24 Hour Post-fertilization zebrafish Assay for Mortality (AID 2284389)
# Summary of the method: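 Dechorionated wild-type zebrafish embryos, 1 per well, statically exposed from 6 hpf at 28C, 0.64% DMSO final. Mortality scored as binary present/absent at 24 hpf by brightfield microscopy, relative to DMSO.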
# [3] = Tanguay_ZF_120hpf_DP24: Oregon State University Tanguay Lab 24 Hour Post-fertilization zebrafish Assay for Delayed Development (AID 2284390)
# Summary of the method: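 Dechorionated 5D wild-type zebrafish embryos exposed statically from 6 hpf, one per well, 0.64% DMSO final, 28 C, sealed and dark. Developmental progression scored at 24 hpf by brightfield as binary present/absent; dead embryos excluded.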
# [4] = Tanguay_ZF_120hpf_AXIS: Oregon State University Tanguay Lab 120 Hour Post-fertilization zebrafish Assay for Axial Malformation (AID 2284398)
# Summary of the method: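 Dechorionated 5D wild-type zebrafish embryos exposed statically, one per well, from 6 to 120 hpf at 28C, 0.64% DMSO. Axial malformation scored as present/absent by brightfield microscopy at 120 hpf; dead embryos not scored.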
# [5] = Tanguay_ZF_120hpf_MORT: Oregon State University Tanguay Lab 120 Hour Post-fertilization zebrafish Assay for Mortality (AID 2284399)
# Summary of the method: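 Dechorionated wild-type Tropical 5D zebrafish embryos, one per well from 6 hpf, static exposure to 120 hpf at 28C in sealed dark plates, 0.64% DMSO final. Mortality scored as binary by brightfield at 24 and 120 hpf.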
# [6] = CCTE_Mundy_HCI_iCellGluta_NOG_NeuriteCount: CCTE's Neurite Outgrowth Assay in iCellGluta cells for Neurite Count, Mundy Lab (AID 2284342; active means hit-call score of the fitted dose curve at least 0.9, where 1 is the maximum;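 further: chemical exposure about 48 hours starting 2 hours after plating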)
# [7] = tested on: SERPINA7 (gene 6906); experiment: CCTE_GLTED_hTBG: CCTE's human Thyroxine-binding Globulin (TBG) Inhibition Assay, Great Lakes Toxicology and Ecology Division (GLTED) Lab (AID 2284343; active means hit-call score of the fitted dose curve at least 0.9, where 1 is the maximum;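 further: active chemicals lower fluorescence versus DMSO baseline by displacing probe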)
# Summary of the method: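 Measures how far test chemicals displace ANSA bound to purified human TBG. The read-out is fluorescence at 380 nm excitation and 475 nm emission, taken after 2 h of incubation.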
# [8] = CCTE_Deisenroth_H295R-HTRF_384WELL_ESTRADIOL: CCTE's H295R-HTRF Assay Evaluation of Estradiol Concentration, Deisenroth Lab (AID 2284361); settings: actives raise or lower the signal
# Summary of the method: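 H295R cells exposed 48 h to chemicals at 0.001 - 100 uM final (nine points, triplicate); estradiol in conditioned medium measured by HTRF immunoassay, fitted bidirectionally versus DMSO. Viability by CellTiter-Glo on same plates.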
# [9] = CCTE_Deisenroth_H295R-HTRF_384WELL_TESTOSTERONE: CCTE's H295R-HTRF Assay Evaluation of Testosterone Concentration, Deisenroth Lab (AID 2284373); settings: actives raise or lower the signal
# Summary of the method: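 H295R cells were acclimated 24 h, then exposed 48 h to nine concentrations (0.001–100 uM final) in technical triplicate, n=5. Testosterone in conditioned medium was measured by HTRF (em 620/665 nm). Fitting was bidirectional versus DMSO; CellTiter-Glo viability ran on the same plates.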
# [10] = CCTE_Deisenroth_H295R-HTRF_384WELL_CTOX: Cytotoxicity Assessment in CCTE's H295R-HTRF Assay, Deisenroth Lab (AID 2284380; active means hit-call score of the fitted dose curve at least 0.9, where 1 is the maximum)
# Experimental: CCTE_Deisenroth_H295R-HTRF_384WELL assay is a cell-based, multiplex-readout assay that uses H295R, a human adrenocortical carcinoma cell line, with measurements taken at 48 hours after chemical dosing in a 384-well microplateCCTE_Deisenroth_H295R-HTRF_384WELL_CTOX is one of 3 assay components measured in the CCTE_Deisenroth_H295R-HTRF_384WELL assay (2 hormones and 1 viability components). It is designed to make measurements of adenosine triphosphate (ATP), a form of viability reporter, as detected with luminescence intensity signals by CellTiter-Glo 2.0 cytotoxicity assay technology.This assay endpoint, CCTE_Deisenroth_H295R-HTRF_384WELL_CTOX, was analyzed in the positive fitting direction relative to DMSO as the negative control and baseline of activity. […]
# Standard operating procedures for the cell culture medium, maintenance, expansion, and cryopreservation of the NCI-H295R adrenocortical carcinoma adherent cell line were adopted directly from guideline specifications (EPA 2011, OECD 2011). […] Fluorescent endpoint measurements are conducted with a microplate reader equipped with an HTRF-compatible filter set (ex: 320 (10) […]; em: 620 (10) and 665 (10) nM). […] After collecting conditioned medium samples on Day 3, the viability assay is immediately performed and luminescence readings measured on a microplate reader. […]
structure (smiles),measurement,setting,value
NNC(=O)c1ccncc1,outcome,[1],inactive
FC(F)C(F)(F)COCC1CO1 (configuration not stated),outcome,[2],inactive
same,outcome,[3],inactive
same,outcome,[4],inactive
same,outcome,[5],inactive
FC(F)(F)COC(OCC(F)(F)F)OCC(F)(F)F,outcome,[2],inactive
same,outcome,[3],inactive
same,outcome,[4],inactive
same,outcome,[5],inactive
C[C@]12C=CC(=O)C=C1CC[C@H]1[C@@H]3C[C@@H](O)[C@](O)(C(=O)CO)[C@@]3(C)C[C@H](O)[C@@]12F,AC50,[6],23.7 µM (active)
c1ccc2cc3ccccc3cc2c1,outcome,[6],inactive
O=C(Cl)C(F)(F)C(F)(F)C(F)(F)C(=O)Cl,outcome,[6],inactive
same,AC50,[2],57.3 µM (active)
same,outcome,[3],inactive
same,outcome,[4],inactive
same,AC50,[5],57.6 µM (active)
Nc1ccn([C@@H]2O[C@H](CO)[C@@H](O)[C@@H]2O)c(=O)n1,AC50,[6],959 nM (active) and 1.04 µM (active)
same,AC50,[1],0.937 µM (active)
OC(O)(C(F)C(O)(O)C(F)(F)F)C(F)(F)F,outcome,[6],inactive
same,outcome,[2],inactive
same,outcome,[3],inactive
same,outcome,[4],inactive
same,outcome,[5],inactive
O=S(=O)(O)CCC(F)(F)C(F)(F)C(F)(F)C(F)(F)C(F)(F)C(F)(F)F,outcome,[2],inactive
same,outcome,[3],inactive
same,outcome,[4],inactive
same,outcome,[5],inactive
CCCC(CCC)C(=O)O,outcome,[1],inactive
C=CCc1cc(S(=O)(=O)c2ccc(O)c(CC=C)c2)ccc1O,AC50,[7],1.47 µM (active)
CCCCCCCCCCCCCCCCOS(=O)(=O)O,AC50,[7],2.91 µM (active)
O=C(NO)C1(NS(=O)(=O)c2ccc(Oc3ccc(F)cc3)cc2)CCOCC1,outcome,[7],inactive
NC(=O)N1c2ccccc2C=Cc2ccccc21,AC50,[7],30.5 µM (active)
same,outcome,[1],inactive
CCc1ccc(O)c(C(C)(C)C)c1,AC50,[7],35.3 µM (active)
NCC(F)(F)C(F)(F)C(F)(F)C(F)(F)F,outcome,[2],inactive
same,outcome,[3],inactive
same,outcome,[4],inactive
same,outcome,[5],inactive
CC(C)C(=O)Nc1ccc([N+](=O)[O-])c(C(F)(F)F)c1,outcome,[7],inactive
same,outcome,[8],inactive
same,outcome,[9],inactive
same,AC50,[10],66.7 µM (active)
CCN(CC)C(=S)SSC(=S)N(CC)CC,AC50,[7],11.7 µM (active)
FC(F)=C(F)C(F)(F)C(F)(F)C(F)(F)C(F)(F)C(F)(F)C(F)(F)F,outcome,[6],inactive
same,outcome,[2],inactive
same,outcome,[3],inactive
same,outcome,[4],inactive
same,outcome,[5],inactive
OCCC(F)(F)C(F)(F)C(F)(F)C(F)(F)F,outcome,[2],inactive
same,outcome,[3],inactive
same,outcome,[4],inactive
same,outcome,[5],inactive
Cn1cc[nH]c1=S,outcome,[6],inactive
FC(F)(F)C(F)(F)C(F)(F)C(F)(F)C(F)(F)C(F)(F)I,outcome,[6],inactive
same,outcome,[2],inactive
same,outcome,[3],inactive
same,outcome,[4],inactive
same,outcome,[5],inactive
C[Si](C)(C)C(F)(F)C(F)(F)C(F)(F)F,outcome,[2],inactive
same,outcome,[3],inactive
same,outcome,[4],inactive
same,outcome,[5],inactive
